Source: PubChem
HepG2 tox-1: kills HepG2 cells in TGF-b inhibitor counter-screen | HepG2 CAGA-GFP viability, ATP luminescence, 18 h | Potency, µM (highest dose often 46.1 µM), for the others: top-dose activity change, negative = cytotoxicity, most hits filed as cytotoxic | actives 0.76% (n = 410,000) | AID 588856
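CellTiter-Glo luminescence gave cytotoxicity after 18 hours at 37 degrees C. The cells were HepG2 CAGA-GFP in 1% FBS DMEM, stimulated with 500 pg/mL TGF-beta after compound addition. %Activity was normalised to no-cell wells (complete cell-killing) and DMSO (no toxicity), and curves were fitted and classified.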
S2 tox: viability counter-screen for ATXN expression inhibitors; Potency, µM (titrated, usually from 56.7 µM), most hits filed as cytotoxic; actives 0.49% (n = 400,000); S2 cells (HEK-293 line with an ATXN2-luciferase reporter) viability, CellTiter-Fluor protease fluorescence, 24 h; further: nearly all actives have a fitted effect of over 40% in size
ATXN2 expr inh: reduces ATXN2 reporter expression in HEK-293 cells. HEK-293 ATXN2-luciferase reporter, luminescence, 24 h. AID 1745845. Potency, µM (doses to about 57 µM), without a hit: top-dose activity change, negative = inhibition, actives largely listed as inhibitors. actives 0.72% (n = 360,000); further: on the % scale 0 is the no-effect control and ±100 the full control effect; nearly all actives have a fitted effect of over 55% in size
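qHTS (up to 57 uM final) was run with 24 h compound exposure of reporter cells at 37 °C. Each well was multiplexed: SteadyGlo luminescence measured ATXN2-luciferase expression after a fluorogenic Gly-Phe-AFC viability readout (25 uM final).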
HTT cytoprotect: protects HTT-Q103 PC12 cells, measured by ATP | PC12 HTT-Q103 induced, cytoprotection, ATP luminescence, 40 h | Potency, µM (highest dose often 56.4 µM), inactives show cytoprotection (ATP increase), actives largely listed as activators | actives 0.14% (n = 230,000) | AID 1471; further: % of control where 0% means no effect; nearly all actives have a fitted effect of over 45% in size
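Quantitative HTS on tebufenozide-induced (100 nM) PC12 cells expressing HTTQ103 exon 1–GFP; compounds tested as a concentration series; survival measured via cellular ATP.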
TGFb SMAD3 inh: blocks TGF-b signaling. HepG2 CAGA-GFP TGF-b/SMAD3 reporter, GFP fluorescence, 18 h; TGF-beta stimulated, 500 pg/mL final. Potency, µM (doses to about 46.1 µM), for the others: at the highest dose activity, negative = inhibition, actives largely listed as inhibitors. actives 1.2% (n = 410,000). AID 588855; further: on the % scale 0 is the no-effect control and ±100 the full control effect; nearly all actives have a fitted effect of over 65% in size
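TGF-beta reporter screen: HEPG2 CAGA-GFP, 1% FBS, 500 pg/mL TGF-beta final, 18 h; per-cell GFP summed per well; curves fitted and categorized by class.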
HttQ103 aggreg: mutant huntingtin aggregation inhibition; PC12 HttQ103-GFP aggregates, Acumen cytometry, 40 h; Potency, µM (titrated, usually from 46.1 µM), without a hit: at the highest dose activity change, negative = inhibition, actives largely listed as inhibitors; actives 1.1% (n = 220,000); further: on the % scale 0 is the no-effect control and ±100 the full control effect; nearly all actives have a fitted effect of over 60% in size
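Inducible Q103 Huntingtin exon 1–GFP PC12 line, 1500 cells/well in phenol red free DMEM with 5% equine and 5% calf serum. Tebufenozide 100 nM induced expression; compounds titrated; aggregates quantified by cytometry.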
TGFb confirm: confirmation of TGF-b signaling inhibitors in HepG2 reporter cells; shares compounds with TGFb SMAD3 inh; HepG2 CAGA-GFP TGF-b reporter, GFP fluorescence, 18 h; cells stimulated with TGF-beta, 500 pg/mL; Potency, µM (titrated, usually from 46.1 µM), for the others: at the top dose activity, negative = inhibition, hits mostly inhibitors; actives 63% (n = 1,600); AID 720534; further: on the % scale 0 is the no-effect control and ±100 the full control effect; nearly all actives have a fitted effect of over 65% in size
HepG2 tox-2: HepG2 cytotoxicity, TGF-b inhibitor counterscreen; shares compounds with TGFb SMAD3 inh; HepG2 CAGA-GFP viability, ATP luminescence, 18 h; cells stimulated with TGF-beta, 500 pg/mL; Potency, µM (titrated, usually from 46.1 µM), for the others: at the highest dose activity, negative = cytotoxicity, hits mostly inhibitors; actives 27% (n = 1,600); AID 720535; further: on the % scale 0 is the no-effect control and ±100 the full control effect; nearly all actives have a fitted effect of over 70% in size
TGFb CCL64 inh: blocks TGF-b signaling in CCL64 reporter cells; shares compounds with TGFb SMAD3 inh; CCL64 CAGA-GFP reporter, TGF-b stimulated, GFP fluorescence, 18 h; Potency, µM (doses to about 46.1 µM), for the others: top-dose activity, negative = inhibition, hits mostly inhibitors; actives 41% (n = 1,600); AID 720536; further: nearly all actives have a fitted effect of over 65% in size
TGFb COP inh: TGF-b inhibition validated with COP promoter. shares compounds with TGFb SMAD3 inh. HepG2 COP-GFP TGF-b reporter, GFP fluorescence, 18 h; cells stimulated by added recombinant TGF-beta. Potency, µM (highest dose often 46.1 µM), without a hit: at the top dose activity, negative = inhibition, usual class: inhibitors. actives 3% (n = 1,600). AID 720537; further: nearly all actives have a fitted effect of over 70% in size
An asterisk follows results filed as active; i = inactive; ? = inconclusive; · = no result given; [ ] = remark or other dose. Sampled rows, rich in hits. Any-hit rate of the full collection: about 2.8%. The call rests on the fitted dose curve; in most records, active means well fitted curve in the direction sought with a large enough effect; inconclusive means small, poorly fitted or top-dose-only effect, or another doubt; inactive means no such curve, though single readings can be large; an effect the other way counts as inactive or inconclusive. Potency means the concentration at half of the fitted maximal effect.

SMILES	HepG2 tox-1	S2 tox	ATXN2 expr inh	HTT cytoprotect	TGFb SMAD3 inh	HttQ103 aggreg	TGFb confirm	HepG2 tox-2	TGFb CCL64 inh	TGFb COP inh
CC(NC(=O)C1CCCN1S(=O)(=O)c1ccc2c(c1)n(C)c(=O)c(=O)n2C)c1ccccc1 (stereo unspecified)	-29%	i	-1%	27%[10 µM]	-2%	16%[9.22 µM]	·	·	·	·
CCN1CCN(C2=C(NS(=O)(=O)c3ccccc3)C(=O)c3ccccc3C2=O)CC1	-115%	?	·	·	11µM*	·	·	·	·	·
Cc1ccc(SCCNC(=O)c2ccc(C)c(S(=O)(=O)Nc3cccc(C)c3)c2)cc1	-2%	?	?	-50%	13µM*	?	?	?	?	52%
O=C(NCC1Cc2cc(-c3cncnc3)cc(Cl)c2O1)c1cccc(Cn2cccn2)c1 (stereo unspecified)	·	i	·	·	·	·	·	·	·	·
C=C1NN(CC2CC2)C(=O)N1c1ccc(OCc2ccccc2)cc1	-34%	·	·	·	-2%	·	·	·	·	·
CCn1c2ccccc2c2cc(NC(=O)c3cc(OC)cc(OC)c3)ccc21	12%	?	-7%	-80%[10 µM]	?	1%	·	·	·	·
CCO[C@H]1OC(C(=O)Nc2ccccc2)=C[C@@H](c2ccc(C(F)(F)F)cc2)[C@@H]1CCCO	-19%	?	?	23%[10 µM]	14µM*	28%[9.22 µM]	?	-29%	?	25%
CC(C)N(C(=O)[C@H]1C[C@H](CC(=O)NCC23CC4CC(CC(C4)C2)C3)C(=O)N2CCc3c([nH]c4ccc(Cl)cc34)[C@]12C)C(C)C	-76%	?	?	·	8.9µM*	·	12µM*	?	13µM*	53%
CN1CCC[C@H]1CCNc1ccc2c(=O)c3ccccc3n(C)c2c1	0%	·	?	·	16µM*	·	?	?	21µM*	62%
CC(C)(O)[C@H]1CC[C@@](C)([C@H]2[C@@H](O)C[C@@]3(C)[C@@H]4C[C@H](O[C@@H]5O[C@H](CO)[C@@H](O)[C@H](O)[C@@H]5O)[C@H]5C(C)(C)[C@@H](O[C@@H]6OC[C@@H](O)[C@H](O)[C@@H]6O)CC[C@@]56C[C@@]46CC[C@]23C)O1	·	·	10%	·	·	·	·	·	·	·
COc1ccc(OC)c(/C=C/c2ccc3ccccc3[n+]2C)c1	-17%	·	·	·	-20%	·	·	·	·	·
Oc1ccc(C[C@H]2CNC(=S)N2CC2CCCN2C[C@H](Cc2ccccc2)N2C[C@H](Cc3ccc(O)cc3)N(CC3CCCCCC3)C2=S)cc1 (stereo partly specified)	-82%	?	?	·	10µM*	·	21µM*	?	8.2µM*	82%
COc1ccc(O)c(/C=N/n2c(-c3ccco3)csc2=Nc2cccnc2)c1	-39%	i	-22%	34%[10 µM]	?	-12%	·	·	·	·
CC(C)Cc1nc2cc(NS(=O)(=O)N(C)C)cc(C(=O)N3CCc4ccccc4C3)c2n1C	·	i	·	·	·	·	·	·	·	·
C/C(=N\NC(=O)c1cc(C2CC2)nc2ccccc12)c1ccc(C)s1	0%	i	2%	-32%	-2%	1%	·	·	·	·
COc1ccc2[nH]c3c(C)c4ccncc4c(C)c3c2c1	11µM*	?	2µM*	-90%[10 µM]	3.5µM*	-39%[9.22 µM]	2.3µM*	4.1µM*	2.6µM*	?
COC(=O)[C@H](COC(C)(C)C)NC(=O)O[C@H]1C(=O)c2ccc(OC)cc2O[C@@H]1c1ccc2c(c1)OCO2	·	·	·	-21%	·	·	·	·	·	·
C=CCn1c(O)c(N=NC(=S)Nc2cccc(OC)c2)c2ccccc21	-23%	i	-42%	·	-25%	?	·	·	·	·
COc1ccc(CNC(=S)N/N=C/c2ccc(O)c(OC)c2)cc1	-27%	i	12%	11%[10 µM]	11µM*	-12%	-11%	-25%	-18%	1%
O=C(c1ccco1)N1CCN(c2ncnc3scc(-c4ccc(F)cc4)c23)CC1	-12%	i	-10%	11%[1.9 µM]	18µM*	-17%	16µM*	1%	2%	2%
OC[C@@H]1O[C@@H](N2CCN([C@@H]3O[C@@H](CO)[C@@H](O)[C@H](O)[C@H]3O)CC2)[C@@H](O)[C@H](O)[C@H]1O	·	·	·	4%[10 µM]	·	·	·	·	·	·
Cc1ccc(NC(=O)c2cc3c(s2)CCCC3)cc1S(=O)(=O)Nc1ccccc1Cl	-8%	i	-22%	-11%[10 µM]	10µM*	?	10µM*	?	?	56%
Cc1cccc(N2CCN(C(=O)C3COc4ccccc4O3)CC2)c1C (stereo unspecified)	-37%	i	·	-42%	11µM*	-5%	16µM*	-16%	?	-3%
Cc1cc(=O)oc2cc(OCC3CC(c4ccc(Cl)cc4)=NO3)ccc12 (stereo unspecified)	-22%	i	-10%	-18%	-3%	13%	·	·	·	·
CC(C)(C)N1C(=O)[C@H]2[C@H]3[C@H](O)[C@H](O)C/C(=N/OC[C@@H](O)COCc4ccco4)[C@H]3CC[C@@H]2C1=O	·	·	·	1%[10 µM]	·	·	·	·	·	·
O=c1c2cn[nH]c2nc(SCc2ccccc2F)n1-c1ccc(Br)cc1	16µM*	i	-34%	·	10µM*	13µM*	?	?	?	77%
